From PubChem
An excerpt weighted towards active compounds, which were near 0.5% of everything screened.
CBFb RUNX1 block = CBF-beta/RUNX1 interaction disruption | Q01196+Q13951 | AlphaScreen CBFb-His/RUNX1-biotin binding, biochemical | Potency, µM (series often up to 59.8 µM), most hits filed as inhibitors | 230,000 tested, under 10 active
Target sequence (Q01196 whole entry, looked up): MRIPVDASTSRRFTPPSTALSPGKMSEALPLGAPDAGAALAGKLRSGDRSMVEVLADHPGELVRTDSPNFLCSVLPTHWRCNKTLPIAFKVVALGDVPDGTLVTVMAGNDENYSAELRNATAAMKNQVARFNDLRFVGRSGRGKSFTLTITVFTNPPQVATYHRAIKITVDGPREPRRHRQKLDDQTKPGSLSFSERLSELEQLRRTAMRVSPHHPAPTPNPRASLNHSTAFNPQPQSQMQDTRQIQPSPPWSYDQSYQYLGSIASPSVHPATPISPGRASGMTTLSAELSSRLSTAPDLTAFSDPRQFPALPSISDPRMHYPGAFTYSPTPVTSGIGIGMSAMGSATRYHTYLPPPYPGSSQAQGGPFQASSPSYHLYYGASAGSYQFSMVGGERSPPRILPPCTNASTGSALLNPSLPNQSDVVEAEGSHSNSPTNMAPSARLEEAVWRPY
Target sequence (Q13951 whole entry, looked up): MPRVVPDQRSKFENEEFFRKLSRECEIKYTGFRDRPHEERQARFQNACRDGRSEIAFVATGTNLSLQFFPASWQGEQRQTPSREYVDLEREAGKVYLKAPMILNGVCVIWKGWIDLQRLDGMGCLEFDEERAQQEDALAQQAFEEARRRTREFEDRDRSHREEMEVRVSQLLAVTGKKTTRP
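Room-temperature protein-protein interaction test with 30 nM each of His-tagged CBF-beta and biotinylated RUNX1, 15 min with compound, then 90 min with nickel plus streptavidin beads. Signal read in AlphaScreen mode.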
GoLoco inh red = blocks human Gai1 binding to RGS12 GoLoco peptide, red readout | P63096 | 230,000 compounds, 0.44% hits | AID 880 | Gai1:RGS12 GoLoco peptide FP, rhodamine, 10 min | Potency, µM (top dose mostly 61.6 µM), actives largely listed as inhibitors; active = well fitted inhibition curve with a large enough effect, not every such curve was filed as active; inactive = no such curve, though single readings can be large or run the other way; note: nearly all actives have a fitted effect of over 30% in size
ERK EGF block = blocks ERK signaling stimulated by EGF. HEK293-V1b, EGF-stimulated phospho-ERK AlphaScreen. Potency, µM (series often up to 11.5 µM), most hits filed as inhibitors. 130,000 compounds, 0.41% hits; note: nearly all actives have a fitted effect of over 55% in size
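Concentration-response of compounds against EGF-driven ERK phosphorylation in V1b-expressing HEK293 cells; 30 min preincubation, 5 min EGF, AlphaScreen detection; Normalized to DMSO basal and 25 nM EGF.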
Of the large screens only hits and unclear results are named; the others gave an inactive call; ! = not active in a repeat. Unless noted, calls come from the whole dose curve; as a rule, active = well fitted curve in the direction sought with a large enough effect; inconclusive = small, poorly fitted or top-dose-only effect, or another doubt; inactive = no such curve, though single readings can be large; an effect the other way counts as inactive or inconclusive.

COc1ccc(C(=O)/C=C/Sc2nc3ccccc3o2)cc1	ERK EGF block 28.2µM
FC(F)(F)c1nc2cc3nc4ccccc4[nH]c3cc2n1	GoLoco inh red 16µM
Clc1ccc2c(c1)C(N1CCNCC1)Cc1ccccc1S2 (stereo unspecified)	ERK EGF block inconclusive
CCC[N+](C)(C)C(C)C(OC(C)=O)c1ccccc1 (stereo unspecified)	GoLoco inh red 7.94µM
COC(=O)Cc1ccc(NC(=O)C(c2ccccc2)c2ccccc2)cc1	none
O=C1c2cccc(O)c2C(=O)c2c(O)cc(CO)cc21	none (no result: GoLoco inh red, ERK EGF block)
COc1ccc(OC)c2c1C(=O)c1ccccc1C2=O	GoLoco inh red 7.9µM (no result: ERK EGF block)
C=CCOC(=O)N[C@@H](CCc1ccccc1)C(C(C)=O)C(C)=O	none
Nc1ccc(O)c2c1C(=O)c1ccccc1C2=O	none
CC1(C)CCC[C@@](C)([C@H]2CC[C@]3(C)[C@@H]2[C@H](O)C[C@@H]2[C@@]4(C)CC[C@H](O)C(C)(C)[C@@H]4CC[C@]23C)O1	none (no result: GoLoco inh red, ERK EGF block)
COC(=O)c1ccc(C(/C=C/[C@@H](C)C(=O)N(C)C)NC(=O)OCc2ccccc2)cc1 (stereo partly specified)	none
Cn1cc(/C=C2\SC(=O)N(c3ccccc3)C2=O)c2ccccc21	none
O=C1c2cccc3c(N4CCCCC4)ccc(c23)C(=O)N1c1cccc(O)c1	none
CC(C)=CCC/C(C)=C/CO/N=C1/C[C@@H](O)[C@@H](O)[C@@H]2[C@@H]3C(=O)N(Cc4ccccc4)C(=O)[C@H]3CC[C@H]12	none (no result: GoLoco inh red, ERK EGF block)
CC(=O)Nc1ccc(SCCN2CCN(C)CCC2=O)cc1	none (no result: GoLoco inh red, ERK EGF block)
COc1ccc2c(c1)O[C@@H](c1ccc3c(c1)OCO3)[C@H](OC(=O)Nc1ccc(OC(F)F)cc1)C2=O	none
COc1ccc(N2CCC(CNC(=S)Nc3cccc(C)c3)C2)cc1 (stereo unspecified)	CBFb RUNX1 block inconclusive, ERK EGF block inconclusive
c1ccc(Nc2ncnc3ccc(-c4ccc5c(c4)OCO5)cc23)cc1	ERK EGF block 2.8µM (no result: CBFb RUNX1 block)
CN(C)CC(CN(C)C)c1ccccn1	none (no result: CBFb RUNX1 block, ERK EGF block)
CC(=O)c1cc(O)c2ccccc2c1O	GoLoco inh red 14.1µM
COc1cc(COCC(O)CN2CCN(CCN3C(=O)c4cccc5cccc(c45)C3=O)CC2)cc(OC)c1OC (stereo unspecified)	none
COC(=O)c1ccc(NC(=S)NN2CCCCC2c2cccnc2)cc1 (stereo unspecified)	none
COc1cccc2c1C(=O)c1c(O)c3c(c(O)c1C2=O)C[C@@](O)(C(C)=O)C[C@@H]3O[C@H]1C[C@H](N)[C@H](O)[C@H](C)O1	CBFb RUNX1 block inconclusive, GoLoco inh red 1.58µM, ERK EGF block 25.1µM!
NC(=O)c1ncn([C@@H]2O[C@H](CO)[C@@H](O)[C@H]2O)c1N	none (no result: GoLoco inh red, ERK EGF block)
Cc1nc2ccc(S(=O)(=O)Nc3cccc(-c4nc5cccnc5s4)c3)cc2s1	ERK EGF block 25.1µM
COc1ccc(N2CCC(CNC(=S)Nc3c(C)cc(C)cc3C)C2)cc1 (stereo unspecified)	CBFb RUNX1 block inconclusive, ERK EGF block 8.91µM
CC1(C)CC(N2CCCC2)=CC(=[N+]2CCCC2)C1	GoLoco inh red 2µM
COc1ccc(-c2cn[nH]c2-c2ccc(OCc3ccc(F)cc3)cc2O)cc1OC	CBFb RUNX1 block inconclusive, ERK EGF block inconclusive
COc1ccc(-c2cn[nH]c2-c2ccc(OCc3ccccc3)cc2O)cc1OC	ERK EGF block 22µM
CCC[C@@H]1C[C@@]1(CCC)C(NP(=O)(c1ccccc1)c1ccccc1)c1ccc(Cl)cc1 (stereo partly specified)	none
COc1ccc(C(=O)N/C(N)=N/c2nc3ccccc3o2)cc1	none (no result: ERK EGF block)
Cc1nnc(Sc2cc(NCCO)c([N+](=O)[O-])c3nonc23)s1	none
Cc1nnc(Sc2cc(NCCCO)c([N+](=O)[O-])c3nonc23)s1	GoLoco inh red 7.94µM
C=CCNC(=O)N1CCc2nc(COc3ccccc3)c3c(c2C1)CO[C@@H](C)C3	none (no result: ERK EGF block)
C=C1CCN(C(CC(C)C)C(=O)NCc2ccc(Cl)cc2)S(=O)(=O)c2ccccc21 (stereo unspecified)	none (no result: GoLoco inh red, ERK EGF block)
Nc1ccc(Br)c2c1C(=O)c1ccccc1C2=O	CBFb RUNX1 block inconclusive (no result: ERK EGF block)
CC(=O)Nc1ccc(Nc2ccc3c4c(cc(=O)n3C)-c3ccccc3C(=O)c24)cc1	none
COc1cccc2c1C(=O)c1c(O)c3c(c(O)c1C2=O)C[C@](O)(C(=O)CO)C[C@@H]3O[C@H]1C[C@H](N)[C@@H](O)[C@H](C)O1	none (no result: CBFb RUNX1 block, ERK EGF block)
C[N+](C)(C)CCC(=O)c1cccc2ccccc12	GoLoco inh red 25µM!, ERK EGF block inconclusive
O=C(c1ccncc1)N1CCC[C@@]2(CCN(c3ccccc3)C2)C1	none (no result: CBFb RUNX1 block)
CCCCC(=O)OCC(=O)[C@]1(O)Cc2c(O)c3c(c(O)c2[C@H](OC2CC(NC(=O)C(F)(F)F)C(O)C(C)O2)C1)C(=O)c1c(OC)cccc1C3=O (stereo partly specified)	none (no result: CBFb RUNX1 block, ERK EGF block)
CCNc1ncc2nc(-c3ccc(OC)cc3)c(=O)n(Cc3cccc(OC)c3)c2n1	none (no result: CBFb RUNX1 block)
CC(=O)c1ccccc1OCC(O)CN1CCN(CCN2C(=O)c3cccc4cccc(c34)C2=O)CC1 (stereo unspecified)	ERK EGF block 25.1µM
CCCCN=Cc1c(C)[nH]n(-c2ccccc2)c1=S	none
CCOC(=O)CC1(C)OCC(C[N+]2(C)CCCCC2)O1 (stereo unspecified)	GoLoco inh red 11µM
O=C(Nc1ccc([N+](=O)[O-])cc1Cl)c1cc(Cl)ccc1O	none
COc1ccc(C(=O)OCCc2ccc(O)cc2)cc1	none
COc1ccc(N2CCC(CNC(=S)Nc3ccc(C)cc3C)C2)cc1 (stereo unspecified)	ERK EGF block 14.1µM (no result: CBFb RUNX1 block)
ONCc1ccccc1	none (no result: GoLoco inh red, ERK EGF block)
CC1(C)CC(N2CCCC2)=CC(=[N+]2CCCCC2)C1	GoLoco inh red 6.3µM
O=C(Oc1ccccc1)N1CCC2(CC1)CCN(c1ccncc1)CC2	GoLoco inh red 2.82µM, ERK EGF block inconclusive (no result: CBFb RUNX1 block)
COc1ccc(C2C=C3CNS(=O)(=O)C3CC2OC(=O)c2cccc(C)c2)cc1 (stereo unspecified)	none (no result: GoLoco inh red, ERK EGF block)
Cc1[nH]n(-c2ccccc2)c(=S)c1C=Nc1cccc([N+](=O)[O-])c1	GoLoco inh red 12.6µM (no result: ERK EGF block)
O=C1c2ccccc2C(=O)c2c(O)ccc(O)c21	CBFb RUNX1 block inconclusive, GoLoco inh red 28µM
CC(=O)OCC1OC(c2ccc(C(C)=O)cc2)C=CC1OC(C)=O (stereo unspecified)	none (no result: GoLoco inh red, ERK EGF block)
Nc1nc(N2CCOCC2)cc(=O)[nH]1	GoLoco inh red 20µM (no result: ERK EGF block)
